NALP1 yeast inh = NALP1 inflammasome inhibitors in reconstituted yeast, colorimetric, S. cerevisiae, triplicate retest; S. cerevisiae NALP1/ASC/caspase-1 growth, X-gal OD620, 72 h; inhibition, % at 10 µM; actives 0.61% (n = 280,000); in the data active means inhibition mostly above about 24%, no sharp cut-off; inactive means mostly below about 32%
tim23-1 inh = growth inhibitors of tim23-1 mutant yeast, primary screen, luminescence, uHTS; S. cerevisiae tim23-1 growth, BacTiter-Glo luminescence, 24 h; inhibition, % at 20 µM; actives 1.3% (n = 330,000); AID 463212, 2010;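 active means growth inhibition of the mutant yeast at or above 50%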;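 further: temperature-sensitive mutant grown at 25 °C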
NLRP3 yeast inh = NALP3 inflammasome inhibitors in reconstituted yeast, primary screen, luminescence, uHTS; Yeast reconstituted NLRP3/ASC/caspase-1, beta-gal luminescence, 24 h; inhibition, % at 10 µM; actives 0.39% (n = 330,000);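 active means inhibition of 50% or more; inactive means inhibition below 50%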
tim10-1 inh = growth inhibitors of tim10-1 mutant yeast, primary screen, luminescence, uHTS; S. cerevisiae tim10-1 ts strain growth, BacTiter-Glo, 24 h; inhibition, % at 20 µM; actives 2.2% (n = 330,000); AID 463190, 2010;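 active means inhibition of at least 40%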;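 further: mutant grown at 25 °C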
TIM10 inh = growth inhibitors of isogenic TIM10 control yeast, primary screen, counter-screen for tim10-1 yeast inhibitor project, luminescence, uHTS. S. cerevisiae TIM10 strain growth, BacTiter-Glo luminescence, 24 h. inhibition, % at 10 µM. actives 1.4% (n = 330,000);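 active means inhibition of 40% or more at the single tested concentration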;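 further: wild-type TIM10 isogenic control strain grown at permissive 25 °C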
TIM10 conf = growth inhibitors of wild-type TIM10 yeast, confirmation, counter-screen for tim10-1 synthetic lethality project, single concentration, luminescence, S. cerevisiae; shares compounds with TIM10 inh; S. cerevisiae tim10 strain growth, BacTiter-Glo luminescence, 24 h; inhibition, % at 10 µM; actives 63% (n = 4,600); AID 463215, 2010;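 active means inhibition of yeast growth at or above a set limit in either of two replicates at 10 µM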; further: this counterscreen used the strain with wild-type TIM10
Large screens that a line does not name were inactive (follow-up assays come after a bar, where shown). Compounds with a hit are over-represented: about 4% of the library has one in this group of screens.

Cc1ccc(NCc2nnc(SCC(=O)N3CCCc4ccccc43)o2)c(C)c1	none
CCCCOc1cccc(/C=N/NC(=O)c2csc(C)c2C)c1	TIM10 inh 47.9 | TIM10 conf inactive
CC(C)COC(=O)C(C#N)c1nc2ccccc2nc1N1CCN(Cc2ccc3c(c2)OCO3)CC1 (stereo not drawn)	TIM10 inh 49 | TIM10 conf 39
Cn1c(SC(C(=O)Nc2ccc(F)cc2)c2ccccc2)nc2ccccc21 (stereo not drawn)	TIM10 inh 46 | TIM10 conf 43
COc1ccc(-c2nc(SCc3ccccc3)n(S(C)(=O)=O)n2)cc1	none
CCOC(=O)c1cc(-c2cccc([N+](=O)[O-])c2)n[nH]1	NALP1 yeast inh 30.0, TIM10 inh 47.8 | TIM10 conf 28.2
Cc1ccc(/C=C2\Oc3cc(OC(=O)N4CCOCC4)ccc3C2=O)cc1	none
Oc1ccc(CN2CCc3ccccc3C2)c2cccnc12	TIM10 inh 41.2 (no result: NALP1 yeast inh) | TIM10 conf inactive
O=C(Nc1ccc2oc(-c3ccncc3)nc2c1)c1ccc2c(c1)OCCO2	none (no result: NALP1 yeast inh)
Cc1ccc(-c2nnnn2-c2ccc(C)cc2)cc1	none
CN(C1(C)CCS(=O)(=O)C1)S(=O)(=O)c1ccc2ccccc2c1 (stereo not drawn)	none (no result: NALP1 yeast inh)
O=C(COc1cccc(NC(=O)c2ccccc2)c1)c1ccc(F)cc1	TIM10 inh 41.6 | TIM10 conf 33.9
Cc1ccc(NC(=O)C2c3ccccc3Oc3ccccc32)c(C)c1	none
Cc1ccc(O)c(-c2cc(-c3ccccc3[N+](=O)[O-])[nH]n2)c1	TIM10 inh 42 | TIM10 conf inactive
CC(C)CC(=O)NC(=S)Nc1ccc(NC(=O)c2ccco2)cc1	TIM10 inh 46 | TIM10 conf inactive
CCOC(=O)C1(Cc2ccc(Cl)cc2)CCN(Cc2nccn2CC)CC1	none
Cc1cc2n(n1)SC(Nc1cccc3ccccc13)N2 (stereo not drawn)	TIM10 inh 42 | TIM10 conf inactive
COC(=O)c1ccc(NC(=S)NC2CCc3ccccc32)cc1 (stereo not drawn)	TIM10 inh 47 | TIM10 conf 31
Cc1ccccc1Nc1nc(Nc2ccccc2C)nc(SC2=NCCS2)n1	TIM10 inh 42 | TIM10 conf 45
O=C(NC1CCCC1)C(c1ccncc1)N(C(=O)Cn1nnc(-c2ccccc2F)n1)c1cccc(F)c1 (stereo not drawn)	none
O=S(=O)(c1ccc(-c2csc(-c3cccnc3)n2)cc1)N1CCCCC1	TIM10 inh 48 | TIM10 conf inactive
O=C(COC(=O)c1ccccc1Nc1ccc(SC(F)F)cc1)NC1CC1	TIM10 inh 51.1 | TIM10 conf 37.0
Cc1nc2oc3c(NCc4ccccc4)ncnc3c2c2c1COC(C)(C)C2	TIM10 inh 41 | TIM10 conf inactive
O=C1CCNc2cc3ccccc3cc21	TIM10 inh 42.1 | TIM10 conf inactive
COc1cccc(C2NC(=O)c3ccccc3O2)c1OCc1ccccc1F (stereo not drawn)	TIM10 inh 43 | TIM10 conf inactive
COc1ccc(C(=O)Nc2ccc(S(=O)(=O)N3CCCCC3C)cc2)c(OC)c1OC (stereo not drawn)	none
Cc1sc(NC(=S)NC(=O)C(C)(C)C)c(C(N)=O)c1C	none
COc1cccc(-c2ncc3ccccc3c2COC(=O)c2ccco2)c1	none (no result: NALP1 yeast inh)
CCOC(=O)C1=C(C)NC(C)=C(C(=O)OC)C1c1cccc([N+](=O)[O-])c1 (stereo not drawn)	none
Clc1c(-c2ccccc2)nc2ccccn12	TIM10 inh 97.4 | TIM10 conf inactive
O=C(NNC(=O)C1CCN(S(=O)(=O)c2cccc(Cl)c2)CC1)C1CC1	none (no result: NALP1 yeast inh)
CC(C)(C)NC(=O)C(c1cccs1)N(CC1CCCO1)C(=O)c1ccc(-c2ccccc2)[nH]1 (stereo not drawn)	TIM10 inh 41.7 | TIM10 conf inactive
CC(C)N(C(=O)COC(=O)CCC(=O)c1cccs1)c1ccccc1	none (no result: NALP1 yeast inh)
O=C(Nc1nccs1)c1ccc2nccnc2c1	TIM10 inh 41 | TIM10 conf 39
COC(=O)c1cccc(NC(=S)Nc2ccc(Cl)c(Cl)c2)c1	TIM10 inh 57.4 | TIM10 conf 34.2
Cc1ccc(S(=O)(=O)NCCSc2nnnn2-c2cc(C)ccc2C)cc1	TIM10 inh 45 | TIM10 conf inactive
O=C(c1ccc(Cl)s1)N1CCc2ccccc21	none
CCCSc1nc(C)c2cc(C)cc(C)c2n1	none
Cc1ccc(-n2nnc3c(=O)oc4ccccc4c32)cc1	TIM10 inh 77.5 | TIM10 conf 90.9
COc1cc(C)ccc1OCc1cc(C(=O)NCCN2CCOCC2)no1	none
O=C(CCl)c1ccc2c(c1)CCN2C(=O)C1CC1	TIM10 inh 60 | TIM10 conf 74
COc1ccc(S(=O)(=O)N2CCCOC2CNC(=O)C(=O)NCc2ccccn2)cc1 (stereo not drawn)	none
O=S(=O)(Nc1cccc2cccnc12)c1ccccc1	none
COc1ccc(S(=O)(=O)N2CCCOC2CNC(=O)C(=O)NCCc2ccco2)cc1 (stereo not drawn)	none
CC(=O)c1c(C)[nH]c(C(=O)COC(=O)CNS(=O)(=O)c2ccccc2)c1C	none
CC(=O)Nc1cc(C(=O)N2CCc3ccccc3C2)ccc1Sc1ccc(Cl)cc1	TIM10 inh 41.6 | TIM10 conf inactive
Brc1nnc2n1-c1ccccc1Sc1ccccc1-2	none
Cc1ccc(NC(=S)NC(=O)C2CCCC2)c(Br)c1	TIM10 inh 41 (no result: NALP1 yeast inh) | TIM10 conf 35
CC(Sc1nc(N)c2c3c(sc2n1)CSC(C)(C)C3)C(=O)Nc1ccccc1 (stereo not drawn)	TIM10 inh 47 | TIM10 conf inactive
Nc1cc(=O)[nH]c(SCC(=O)Nc2cccc(S(=O)(=O)N3CCCCC3)c2)n1	none (no result: NALP1 yeast inh)
S=C(Nc1ccccc1Oc1ccccc1)NC1CCCC1	TIM10 inh 40.7 | TIM10 conf inactive
O=C(c1ccc(Cl)cc1)c1cc(-c2ccccn2)c(N2CCOCC2)s1	TIM10 inh 40 | TIM10 conf inactive
O=C(COC(=O)C1CC1)NCCc1ccc(Cl)cc1	none (no result: NALP1 yeast inh)

From PubChem BioAssay
